# BAZ2B inh: inhibitors of human BAZ2B bromodomain | AlphaScreen BAZ2B-H3K14Ac peptide displacement | Potency, µM (series often up to 114 µM), actives largely listed as inhibitors | 360,000 tested, 4.4% active; also: nearly all actives have a fitted effect of over 60% in size
# Target sequence (Q9UIF8 whole entry, looked up): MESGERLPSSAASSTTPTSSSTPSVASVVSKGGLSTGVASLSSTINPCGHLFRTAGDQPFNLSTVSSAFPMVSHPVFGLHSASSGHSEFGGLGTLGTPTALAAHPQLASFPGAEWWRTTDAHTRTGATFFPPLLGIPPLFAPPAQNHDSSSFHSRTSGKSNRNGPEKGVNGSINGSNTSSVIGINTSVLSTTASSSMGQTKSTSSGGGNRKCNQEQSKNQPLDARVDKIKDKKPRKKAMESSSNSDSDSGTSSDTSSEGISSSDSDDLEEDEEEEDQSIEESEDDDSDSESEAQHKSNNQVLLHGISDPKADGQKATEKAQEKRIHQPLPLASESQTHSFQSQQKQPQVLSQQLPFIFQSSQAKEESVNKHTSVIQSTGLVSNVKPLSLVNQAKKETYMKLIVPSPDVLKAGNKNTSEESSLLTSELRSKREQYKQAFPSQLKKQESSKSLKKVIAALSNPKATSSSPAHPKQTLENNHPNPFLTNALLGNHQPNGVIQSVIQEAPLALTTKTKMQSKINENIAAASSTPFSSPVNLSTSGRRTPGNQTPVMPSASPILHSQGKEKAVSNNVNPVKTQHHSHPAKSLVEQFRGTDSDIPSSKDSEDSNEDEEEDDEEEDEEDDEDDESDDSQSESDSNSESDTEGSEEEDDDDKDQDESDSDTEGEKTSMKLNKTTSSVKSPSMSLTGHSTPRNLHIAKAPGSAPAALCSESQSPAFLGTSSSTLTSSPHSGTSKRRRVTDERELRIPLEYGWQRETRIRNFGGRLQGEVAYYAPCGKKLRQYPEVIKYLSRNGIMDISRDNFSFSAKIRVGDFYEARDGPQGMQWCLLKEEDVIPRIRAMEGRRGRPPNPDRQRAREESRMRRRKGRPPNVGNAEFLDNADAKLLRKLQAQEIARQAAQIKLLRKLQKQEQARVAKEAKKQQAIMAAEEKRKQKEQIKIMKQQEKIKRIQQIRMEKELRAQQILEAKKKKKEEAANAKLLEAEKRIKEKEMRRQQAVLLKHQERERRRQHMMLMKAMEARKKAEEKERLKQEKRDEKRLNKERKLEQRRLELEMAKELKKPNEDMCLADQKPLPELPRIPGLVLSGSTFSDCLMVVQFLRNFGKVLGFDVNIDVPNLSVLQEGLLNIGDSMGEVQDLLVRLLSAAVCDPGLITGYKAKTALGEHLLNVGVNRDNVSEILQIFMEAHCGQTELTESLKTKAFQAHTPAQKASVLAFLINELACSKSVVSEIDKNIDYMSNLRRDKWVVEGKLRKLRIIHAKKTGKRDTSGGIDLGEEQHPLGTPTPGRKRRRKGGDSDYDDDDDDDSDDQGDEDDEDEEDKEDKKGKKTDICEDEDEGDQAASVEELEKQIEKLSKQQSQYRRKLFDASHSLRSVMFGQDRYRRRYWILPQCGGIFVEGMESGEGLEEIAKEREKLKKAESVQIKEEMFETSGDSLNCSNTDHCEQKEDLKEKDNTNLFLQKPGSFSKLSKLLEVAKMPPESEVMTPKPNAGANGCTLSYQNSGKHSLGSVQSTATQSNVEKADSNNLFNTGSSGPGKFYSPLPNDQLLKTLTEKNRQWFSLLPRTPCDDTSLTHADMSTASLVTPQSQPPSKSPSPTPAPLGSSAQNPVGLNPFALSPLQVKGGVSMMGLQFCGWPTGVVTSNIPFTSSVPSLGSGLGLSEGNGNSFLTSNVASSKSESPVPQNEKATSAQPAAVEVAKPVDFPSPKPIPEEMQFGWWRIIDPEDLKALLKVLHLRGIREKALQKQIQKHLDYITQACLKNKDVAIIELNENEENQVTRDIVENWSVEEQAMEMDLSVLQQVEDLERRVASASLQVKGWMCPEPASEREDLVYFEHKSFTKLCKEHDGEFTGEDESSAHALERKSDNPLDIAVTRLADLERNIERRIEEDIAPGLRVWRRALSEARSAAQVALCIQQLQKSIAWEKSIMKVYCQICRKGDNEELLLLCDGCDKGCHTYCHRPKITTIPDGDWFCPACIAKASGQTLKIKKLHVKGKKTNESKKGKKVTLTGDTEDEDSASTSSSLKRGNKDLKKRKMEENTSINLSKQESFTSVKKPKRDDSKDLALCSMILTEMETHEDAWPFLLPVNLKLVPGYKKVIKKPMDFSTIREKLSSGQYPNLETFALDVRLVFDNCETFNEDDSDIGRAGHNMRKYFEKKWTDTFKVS
#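 BAZ2B (50 nM) with biotin-H3(5-23)K14Ac peptide (50 nM) in PBS pH 7.4, 0.01% Tween-20, preformed 30 min, then compound 30 min at room temperature; top concentration 110uM. AlphaScreen streptavidin donor/nickel chelate acceptor beads (10 ug/mL final), 20 min dark, signal read.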
# HP1b binding inh: inhibitors of HP1-beta chromodomain binding to methylated histone tails | AlphaScreen HP1-beta / biotin-H3K9me3 peptide binding | Potency, µM (titrated, usually from 114 µM), usual class: inhibitors | 390,000 tested, 0.56% active; also: nearly all actives have a fitted effect of over 70% in size
#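 HP1-beta protein (50 nM final) preincubated 30 min at room temperature with biotinylated H3(1-18)K9me3 peptide (50 nM) in PBS pH 7.4, 0.01% Tween-20, then compound added for 30 min. AlphaScreen streptavidin donor/nickel chelate acceptor beads (10 ug/mL final), 30 min dark, luminescence read.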
# JMJD2A Tudor inh: inhibitors of human JMJD2A Tudor domain; AlphaScreen JMJD2A-Tudor / H3K4me3 peptide binding; Potency, µM (doses to about 114 µM), hits mostly inhibitors; 390,000 tested, 4.4% active; AID 504339; also: nearly all actives have a fitted effect of over 50% in size
# Six1-Eya2 blk: blocks human Six1 binding to Eya2. AlphaScreen GST-Six1/His-Eya2 binding, biochemical; stronger effect = lower value. activity change, % (no concentration beside the values). 360,000 tested, 0.56% active. AID 651725; in the data active = activity change below about -65%; inconclusive = mostly about -30% to -63%
#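 Compounds are tested against tagged Six1 and Eya2 proteins bridged by glutathione donor and nickel acceptor beads; after a one-hour incubation at 37 °C without light, AlphaScreen emission is recorded.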
# CtBP-E1A inh: blocks the CtBP interaction with E1A | AlphaScreen GST-E1A/His-CtBP binding, 1536-well; stronger effect = lower value | 340,000 tested, 0.49% active | activity change, % (no concentration beside the values); in the data active = activity change below about -65%; inconclusive = mostly about -30% to -63%
#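 In 5 uL wells, 23 nL compound meets equimolar GST-E1A and His-CtBP (5X stock 125 nM each) for 2 h, 37 °C. Beads (5X, 50 ug/mL) then 1 h, 37 °C, dark.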
# G9a inh: inhibitors of human histone lysine methyltransferase G9a. G9a H3K9 monomethylation, AlphaScreen, 2 h. Potency, µM (top dose mostly 102 µM), most hits filed as inhibitors. Q96KQ7. AID 504332. 350,000 tested, 8.8% active; also: nearly all actives have a fitted effect of over 75% in size
#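 Readings reflect AlphaScreen signal from monomethyl-H3K9 antibody detection. HMT at 20 nM; substrate b-H3K9 500 nM; cofactor SAM 20 uM; 2 h RT reaction; compounds tested as titrations in qHTS with 15 min preincubation.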
# Hits are given with their value; n = inactive; u = inconclusive; x = not tested or not shown; [ ] = another dose, or the depositor's remark. Hits are enriched below; roughly 10% of the tested compounds scored in any of these assays. Unless noted, calls follow the shape of the dose curve; as a rule, active = well fitted inhibition curve with a large enough effect; inconclusive = small, poorly fitted or top-dose-only effect; inactive = no such curve, though single readings can be large or run the other way.
SMILES,BAZ2B inh,HP1b binding inh,JMJD2A Tudor inh,Six1-Eya2 blk,CtBP-E1A inh,G9a inh
CCC(=O)N1c2ccccc2CC1C(=O)NCCc1cc(OC)c(OC)c(OC)c1 (stereo not given),n,n,n,x,x,n
COc1ccccc1NC(=O)CSc1nc(-c2cccc(Cl)c2)nc2c1Cc1c(CO)cnc(C)c1O2,n,n,n,x,x,n
OCCNCCSc1ccc(Cl)cc1,56µM,n,22µM,n,x,50µM
Cc1ccc(-c2nc3ccccc3s2)cc1NC(=S)NC(=O)/C=C/c1ccco1,u,n,n,u,n,50.1µM
O=C1CCc2cc([S+](=O)([O-])NC3CCOCC3)ccc2N1,x,x,n,x,x,x
O=C(NCC1CCCO1)c1nn2c(C(F)(F)F)cc(-c3cccs3)nc2c1Cl (stereo not given),n,n,n,n,n,n
COc1ccc(Br)cc1C1CC(=O)N2CN(C)CSC2=C1C#N (stereo not given),n,u,u,n,n,1.4µM
CC(=O)c1c(C)oc(C)c1CSCc1ccc(C(=O)O)o1,u,n,14µM,u,n,u
O=S(=O)(Nc1ccccc1N1CCCCC1)c1ccc(F)cc1,n,n,n,n,n,x
CCc1ccccc1NC1Nc2cc(C)nn2S1 (stereo not given),n,n,u,n,n,1.58µM
Cc1ccc(C)c2c1c1ccccc1n2C,n,n,n,n,n,x
CCOc1cc(/C=N/NC(=O)c2cc(C3CC3)[nH]n2)ccc1O,n,n,50µM,n,n,45µM
O=C(Nc1ccc(N2CCCC2)cc1)C(Cl)c1ccccc1 (stereo not given),50.1µM,44.7µM,28.2µM,n,n,10µM
O=c1cc(CO)oc(CN2CCCC2)c1O,u,n,89µM,n,n,45µM
Cc1ccc(NC(=O)CNCC2CCCCC2)cc1S(=O)(=O)N(C)C,u,n,22µM,n,x,u
Cc1ccc2nc(-c3ccc(NC(=O)Cc4ccccc4)cc3)sc2c1,n,n,n,x,x,n
CC(C)(C)OC(=O)N1CCN(c2nc(-c3cccs3)nc3ccccc23)CC1,x,n,n,x,x,x
COc1ccc2c(c1)[n+](=O)c(C(C)=O)c(C)n2[O-],n,u,n[11.4 µM],n,n,28µM
COC(=O)[C@]12CCCCC=C1N(Cc1ccccc1)C(=O)[C@H](CC(=O)NCCC(C)C)C2,x,x,x,n,n,x
Cc1cc(Cl)c2ccc3ccccc3c2n1,n,n,n,n,n,25µM
CCN1CCN(c2cc(C)c3cc(NC(=S)N4CCN(c5ccccc5F)CC4)ccc3n2)CC1,u,n,u,n,n,45µM
COc1cccc(/C=N/NC(=O)CSCC(=O)Nc2ccccc2)c1O,n,n,n,-70,-85,n
Cc1ccc(C)c(N2CCN(C(=S)Nc3ccc4nc(N5CCN(C)CC5)cc(C)c4c3)CC2)c1,n,n,n,n,n,40µM
CCc1cccc(-n2nnc(-c3nsc(NC(=O)c4cccs4)n3)c2C)c1,n,n,n,x,x,n
CC(C)c1onc(C(=O)NCCc2ccccc2)c1[N+](=O)[O-],n,n,n,n,n,50µM
SMILES,BAZ2B inh,HP1b binding inh,JMJD2A Tudor inh,Six1-Eya2 blk,CtBP-E1A inh,G9a inh
COc1ccc(NC(=O)c2c[nH]c(=O)n(-c3ccc(C)c(C)c3)c2=O)cc1OC,n,n,n,n,n,n
Cc1ccc(NC(=O)CCN2C(=O)C3CCCCC3C2=O)cc1[N+](=O)[O-] (stereo not given),n,n,n,n,n,n
CCCCN1/C(=C/c2ccc3ccccc3[n+]2CC)Sc2ccccc21,u,n,32µM,n,n,32µM
O=S(=O)(c1ccc2c(c1)CCCC2)N1CCN(c2nc(-c3cccs3)nc3ccccc23)CC1,x,n,n,x,x,x
CCN1CCN(C(=O)c2cnn(-c3cccc(C)c3)c2C2CCN(C(=O)OC(C)(C)C)CC2)CC1,n,n,n,x,x,n
CCSC1=NC(C)(C)C=C(/C=C/c2ccc(Cl)cc2Cl)N1,n,n,n,n,n,50µM
Cc1ccc(CNC(=O)c2ccc(S(=O)(=O)N3CCCCC3)cc2)cc1,n,n,n,n,n,n
Fc1ccc(-c2cc(-c3nc(-c4cccc(Cl)c4)no3)[nH]n2)cc1,n,n,n,x,x,n
Cc1cc(N2C(=O)C(O)=C(C(=O)c3cc4ccccc4o3)C2c2ccc(OC(C)C)cc2)no1 (stereo not given),n,n,n,n,x,35.5µM
COc1cc(/C=C2\SC(=O)N(CCNC(=O)c3cnc(C)cn3)C2=O)cc(OC)c1OC,n,n,n,n,n,u
COC(=O)C1=C(C)N(Cc2ccccc2)C(=O)N[C@H]1c1cccc(F)c1,x,n,n,n,x,x
